Assay results reported in ChEMBL document CHEMBL3988442, “University of Dundee, Small-Polar-MMV Screening Library” (2021).

What was measured:
[1] = target: T1, Aspartate--tRNA(Asp/Asn) ligase (Mycobacterium tuberculosis (strain ATCC 25618 / H37Rv)) (UniProt P9WFW3); assay: Assay for Asp RNA synthetase-1 from Mycobacterium tuberculosis; type: functional; set-up: scale not given: direction of the effect not stated beside the values; settings: 30 µM; further: in the data most compounds retested in dose-response had high values
T1 sequence (whole entry): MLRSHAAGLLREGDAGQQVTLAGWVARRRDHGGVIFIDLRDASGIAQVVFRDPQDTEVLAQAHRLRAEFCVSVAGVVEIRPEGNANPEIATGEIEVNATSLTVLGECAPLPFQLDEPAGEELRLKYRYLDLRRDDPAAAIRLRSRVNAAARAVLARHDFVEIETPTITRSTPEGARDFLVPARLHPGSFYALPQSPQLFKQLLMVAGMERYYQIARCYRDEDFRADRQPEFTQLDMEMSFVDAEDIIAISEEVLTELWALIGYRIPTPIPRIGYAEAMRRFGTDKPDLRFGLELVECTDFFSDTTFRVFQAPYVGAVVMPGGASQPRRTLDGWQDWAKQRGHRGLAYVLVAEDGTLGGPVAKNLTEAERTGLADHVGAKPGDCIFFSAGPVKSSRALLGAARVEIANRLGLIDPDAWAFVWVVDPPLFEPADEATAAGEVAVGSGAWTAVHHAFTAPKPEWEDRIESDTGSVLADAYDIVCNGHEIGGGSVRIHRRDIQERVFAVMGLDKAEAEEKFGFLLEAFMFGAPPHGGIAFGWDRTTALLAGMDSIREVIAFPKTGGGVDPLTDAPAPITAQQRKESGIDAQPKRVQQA

[2] = target: Shiga toxin 2 (Escherichia coli O157:H7) (UniProt P09385+P09386); assay: E. coli 0.157:H7 Shiga Toxin SOP - stx2 screening assay; type: functional; set-up: scale not given: direction of the effect not stated beside the values; settings: 30 µM

Compound | Percent Effect [1] | Percent Effect [2]
Cc1cnc(NC(=O)c2ccc(-n3ncc(C#N)c3N)cc2)s1 | 0% | -13.3%
CCc1ncc(C(=O)N2CCCCC2Cn2cccn2)s1 (configuration not stated) | -4.28% | 15.5%
O=C(c1ccncc1)N1CCC(c2nc(O)cc(-c3cccnc3)n2)C1 (configuration not stated) | -1.81% | 4.42%
CC(C)c1nn(C)c(N(C)C)c1CNCC(O)c1ccccc1F (configuration not stated) | -7.16% | -23.3%
O=C(Nc1nnc(C2CC2)s1)NC1CCN(Cc2ccccc2)C1 (configuration not stated) | -0.344% | -174%
Cc1nc[nH]c1CN1C[C@@H]2CC[C@H](C1)N(C(=O)CCNS(C)(=O)=O)C2 | -4.9% | -0.862%
COCCCN1CCCN(C(C)C(=O)Nc2ccnn2C(C)C)CC1 (configuration not stated) | -3.7% | 11.2%
c1cc(C2CCCN2Cc2nnnn2C2CC2)cs1 (configuration not stated) | -4.43% | 5.22%
O=C1CC(c2ccc(C(=O)O)cc2)c2ncn(-c3cccc(F)c3)c2N1 (configuration not stated) | 7.81% | -17.3%
Cn1cccc1C(=O)Nc1cc(F)ccc1OCC1CCCO1 (configuration not stated) | -6.53% | 22%
COc1cc(C(=O)N2CCCC(CNS(C)(=O)=O)C2)cc(OC)c1C (configuration not stated) | -4.03% | 25.9%
Cc1nc(CN2C(=O)CC[C@@H]3[C@H]2CCN3C(=O)NC2CC2)cs1 | -0.474% | -11.4%
CCOCCCNC(=O)c1cn(CC)nc1C | -4.5% | -51.1%
CCCc1n[nH]c(C2CN(C(=O)c3cc(F)ccc3OC)CCO2)n1 (configuration not stated) | 0% | 29.8%
Cc1cc(C)c2c(OCC(=O)NC(C)C)nn(C)c2n1 | -1.15% | -0.409%
O=C(Cc1ccccc1F)N1C[C@@H]2COC[C@]2(COc2cccnc2)C1 | 6.28% | 3.35%
Cn1cc(-c2cnc(N3CCCC3)nc2)cc1C(=O)O | -9.05% | 10.6%
CC(=O)c1cccc(OCCCC(=O)N(C)Cc2cccc(O)c2)c1 | -2.31% | -20.2%
CCc1ccc(CN2CCC3(CC2)CC(N2CCN(C)CC2)CO3)cc1 (configuration not stated) | 2.64% | 1.21%
CC(C)c1cc(C(=O)N2CCN(Cc3ccsc3)CC2)n[nH]1 | -1.06% | 9.72%
CN(C(=O)Cn1nc(-c2ccc(F)cc2)oc1=O)C1CCS(=O)(=O)C1 (configuration not stated) | 4.6% | -7.66%
Cc1cc(C)c(CNC(=O)N2CCCC2C(N)=O)c(=O)[nH]1 (configuration not stated) | -6.91% | -4.4%
Cc1nc(C)n(CC2CN(Cc3cccc4c3OCCO4)CCO2)n1 (configuration not stated) | -4.36% | 23.8%
CCCNC(=O)Nc1cc2c(cc1SC)OCCO2 | -0.324% | -0.581%
COCc1nc(C(=O)N2CCCC(n3cccn3)C2)cs1 (configuration not stated) | -1.71% | -22.6%
Cn1ccnc1CN1CCN(CCOc2ccccc2C#N)CC1 | -0.506% | 16.8%

Compound | Percent Effect [1] | Percent Effect [2]
O=C(NS(=O)(=O)c1ccccc1Cl)c1cccc2c1OCCO2 | -6.15% | -2.92%
CNc1ccc(CC2CCCN(C(=O)c3cnc(C)nc3)C2)nn1 (configuration not stated) | 1.57% | -10.7%
COc1ccc(CNC(=O)NC2CCN(CC(F)F)CC2)cc1C | -0.127% | -3.6%
c1cnnc(NCC2CN(Cc3cccc4c3OCCO4)CCO2)c1 (configuration not stated) | -1.18% | -1.74%
COc1ccc(C(=O)N(C)Cc2cccc(C#N)c2)c(OC)c1OC | -1.51% | 30.3%
CCNc1cc2c(nn1)CCN(C(=O)c1cccc3c1OCCO3)C2 | 7.68% | -25.7%
Cc1noc(C2CCN(C(=O)c3c(C)noc3C)CC2)n1 | 0.55% | -6.04%
CCCNC(=O)CCC(=O)Nc1ccc(-n2cncn2)c(F)c1 | -1.12% | 5.57%
CNC(=O)[C@H]1C[C@@H]2CN(S(=O)(=O)c3ccccc3)C[C@@H]2N1C(C)=O | 2.08% | -6.09%
CCOc1c(Cl)cccc1NCc1cc(C)on1 | -1.21% | -64.7%
CC(C)CN1CCC2(CCN(C(=O)c3ccc(F)cc3)CC2)C1=O | -3.41% | -8.12%
Cc1cc(CN2CCOC(CN(C)c3cccnn3)C2)no1 (configuration not stated) | -2.36% | 18.5%
CC(C#N)CSc1ccccc1NCC(=O)Nc1ccc(F)cc1 (configuration not stated) | 2.19% | -7.42%
COc1cc(N2C[C@@H]3COC[C@]3(COCc3cccc(C)n3)C2)ncn1 | -0.107% | -2.46%
CC(C)C(=O)NCC(=O)N(C)C1CCCN(C2Cc3ccccc3C2)C1 (configuration not stated) | 1.1% | 0.34%
Cc1cccc2nc(C(=O)N3CCC(Nc4cccnn4)CC3)cn12 | -1.93% | 8.8%
O=C(Nc1cccc(CN2CCOC2=O)c1)N1CCOCC1 | 1.78% | -57.1%
Cc1cnn(CCNCc2csc(-c3ccc(F)cc3)n2)c1 | -1.03% | 13.4%
Cc1cnn(CC2CCCCN2Cc2nc(N)c3ccccc3n2)c1 (configuration not stated) | -5.71% | -7.68%
Cc1cc(C)n(CC2CCCN2CCc2ccncc2)n1 (configuration not stated) | -1.26% | -7.41%
CN(C)C(=O)C1CN(Cc2ccccc2)CCN(S(C)(=O)=O)C1 (configuration not stated) | -2.4% | -6.7%
O=C1CC[C@H]2[C@H](CCN2C(=O)C2CCCO2)N1Cc1ccncc1 (some centres not stated) | 3.48% | -64%
CCc1ccc(O)c(C(=O)NC2CCN(S(=O)(=O)CC)CC2)c1 | -3.5% | -13.2%
CNS(=O)(=O)c1ccc(C(=O)N2CCCC(n3cccn3)C2)cc1 (configuration not stated) | 0.589% | 2.6%
COCCCN1CCCN(C(C)C(=O)Nc2cccc(I)c2)CC1 (configuration not stated) | 0.0704% | -31.1%
O=C(c1cccc(=O)[nH]1)N(Cc1ccsc1)CC1CCCO1 (configuration not stated) | 0.0781% | -11.1%

Compound | Percent Effect [1] | Percent Effect [2]
CC(CN1CCOCC1)NC(=O)N(C)Cc1ccc(Cl)s1 (configuration not stated) | 1.38% | -12.6%
c1ccc(-c2nc(CN3CCCC(Cn4cncn4)C3)no2)cc1 (configuration not stated) | -9.3% | 7.88%
CCC1CCCCN1C(=O)c1ccc2[nH]nnc2c1 (configuration not stated) | 6.94% | -3.51%
O=C1NCCN1C1CCCN(Cc2coc(-c3ccc(F)cc3)n2)C1 (configuration not stated) | -2.94% | -27.1%
CCC(C)CNc1ccc2oc(COC)nc2c1 (configuration not stated) | 65.3% | -59.7%
Cc1nccn1-c1cc(CNC(=O)CCNC(=O)C2CCCC2)ccn1 | -2.19% | 1.23%
N#Cc1ccccc1N1CCCN(C(=O)CCn2cccn2)CC1 | -10.7% | 3.42%
CC(C)CN1CCN(C(=O)Nc2cc(C(F)(F)F)c[nH]c2=O)CC1 | -1.79% | 5.35%
COc1ccc(OCC(=O)NC(C)c2ccc(F)cc2)c(C(=O)O)c1 (configuration not stated) | 0.691% | 12%
Cc1cccnc1CNCC1(O)CCCN(Cc2ccc(F)cc2)C1=O (configuration not stated) | 0.386% | 4.74%
CNC(=O)[C@H]1C[C@@H]2CN(C(=O)c3ccco3)C[C@@H]2N1S(C)(=O)=O | -2.01% | -24.9%
CC(C)C(C(=O)N1CCN(Cc2ccncc2)CC1)n1cncn1 (configuration not stated) | 7.46% | -21.4%
CC1COCCN1C(=O)c1cccc(OCc2cscn2)c1 (configuration not stated) | -6.86% | 0.62%
CN1CCCC1CNC(=O)c1nnn(-c2ccc(F)cc2)c1C1CC1 (configuration not stated) | 3.7% | -26%
Cn1ncc2c1CN(Cc1cccnc1)CC2COCC1CC1 (configuration not stated) | 2.03% | -44.8%
CS(=O)(=O)CCNC(=O)C1(c2cccc(Cl)c2)CCCCC1 | 1.2% | -20.3%
Cc1nn(C)c(C)c1C1CCCN1C(=O)c1cnc2n[nH]c(C)c2c1 (configuration not stated) | -5.16% | -21.8%
COc1cccc(CN(C)C(=O)Nc2ccc3c(c2)OCCO3)c1 | 16.5% | -9.02%
COc1c(C2CCCN2C(=O)c2ccnc(N(C)C)c2)c(C)nn1C (configuration not stated) | 2.59% | 25.8%
CC1N(CC2CC2)C(=O)COC12CCN(Cc1nccs1)CC2 (configuration not stated) | -0.821% | -13.9%
Cn1cnc(S(=O)(=O)N2CCCC2)c1Cl | -1.03% | -7.1%
Cc1ccc2c(n1)N(CCN(C)C)CCN(C(=O)c1ccc[nH]1)C2 | 8.78% | -14.6%
N#Cc1cccc(C(=O)N2CCc3ncc(Cn4cccn4)n3CC2)c1 | 3.32% | 9.25%
Cn1cccc1C(=O)N1CCc2ncc(Cn3cccn3)n2CC1 | -0.291% | -19.1%
CCCn1[nH]cc/c1=N\C(=O)CN1CCn2c(nnc2C2CC2)C1 | -2.17% | 25.6%
CCC(CC)C(CNC(=O)Nc1cc(C)nn1C)N1CCOCC1 (configuration not stated) | -8.48% | -29.4%

Compound | Percent Effect [1] | Percent Effect [2]
Cc1ncsc1CN1C[C@@H]2COC[C@]2(C(=O)NCC2CC2)C1 | 0.838% | -13.5%
CN(CC1(O)CCCN(c2ccccn2)C1)C(=O)Cc1ccsc1 (configuration not stated) | 1.53% | 13.7%
Cc1cn2c(n1)CCC(NC(=O)c1cnc(C)nc1C(C)C)C2 (configuration not stated) | 2.91% | 20.9%
O=C(NCCN1CCCCC1)c1ccoc1 | 2.52% | -21.3%
Cc1nn(C)c(C)c1C1COCCN1C(=O)Cc1cccc(F)c1 (configuration not stated) | 1.67% | -31%
CCCC1(CO)CCCN(c2ncccc2F)C1 (configuration not stated) | 0.836% | -7.35%
COc1cccc(CN2CCCC3(CCN(C(=O)c4ccco4)C3)C2)c1 (configuration not stated) | 0.0455% | -1.7%
O=C(c1ccc(F)cc1F)N1C[C@@H](O)[C@H](N2CCOCC2)C1 | 4.46% | -20.4%
Cc1nn(-c2ccccc2)cc1C(=O)N1CCCN2CCCC2C1 (configuration not stated) | -6.57% | -22%
CCOc1ncccc1NC(=O)NCC(O)c1ccccc1OC (configuration not stated) | -0.742% | -2.67%
Cc1noc(C)c1C(=O)N1CC[C@H]2C[C@@H](c3nccs3)O[C@@H]2C1 | 3.92% | 3.87%
Cc1cnn(CC(C)NCc2csc(-c3cnn(C)c3)n2)c1 (configuration not stated) | 1.91% | -23.5%
COc1cc(CNC(=O)CNc2cc(Cl)ccc2OC)ccn1 | 3.88% | 20.6%
CC(Cn1cccn1)NC(=O)NCc1cccnc1OC1CCCC1 (configuration not stated) | -4.78% | -7.65%
CCn1cc(NC(=O)NCC(c2cccs2)N(C)C)cn1 (configuration not stated) | -1.06% | 24.9%
CCN1CCN(S(=O)(=O)c2cc(Cl)c(Cl)cc2C)CC1 | -2.76% | -10.7%
CCC1CN(C(=O)c2ccccc2N2CCCC2)CCN1C(C)C (configuration not stated) | -4.91% | 12.2%
Cc1cc(C)c2cc(CNCC3CCCO3)c3nn(C)c(=O)n3c2c1 (configuration not stated) | 1.03% | 3.55%
Cc1nc(CN2CCCN(CC(=O)Nc3cccnc3)CC2)no1 | 1.58% | 16.4%
Cc1nn(C)cc1C(=O)Nc1cccc(CN2CCC(CO)CC2)c1 | 3.06% | -101%
Cc1cnn(CC2CCCN2C(=O)c2cc(C)no2)c1 (configuration not stated) | -4.16% | 16.5%
O=C(CCc1nccs1)N1CCC(N2CCNC2=O)CC1 | 4.28% | -16.6%
O=C(CO)N1CCc2onc(Cn3cccn3)c2C1 | -1.21% | 7.04%
